# PubChem BioAssay (Tox21)
# Unmarked numbers belong to inactive results. Where a call stands in place of a potency, no number is given. Calls of active or inactive are those of the source. Calls follow the shape of the dose curve; as a rule, active = well fitted activation curve with a large enough effect in the repeat runs; inconclusive = weak or mixed curves; inactive = flat fitted curve, though single readings scatter.
# Target: KiSS-1 receptor (Homo sapiens) (UniProt Q969F8)
# Test: Human kisspeptin (KISS1R) small molecule agonists, calcium flux assay in KISS1R-HEK293 cells (AID 1920064)
# Details: KISS1R-HEK293, calcium flux fluorescence, agonist; series mostly up to 76.8 µM; activation: at the top concentration
# From the text: National Center for Advancing Translational Sciences [NCATS]
# Division of Preclinical Innovation [DPI]
# U.S. Environmental Protection Agency [EPA]
# National Institutes of Environmental Health Sciences [NIEHS]
# National Toxicology Program [NTP]
# U.S. Food and Drug Administration [FDA]
# Kisspeptin and its receptor KISS1R play key roles in mammalian reproduction due to their involvement in the onset of puberty and control of the hypothalamic-pituitary-gonadal axis such as regulates GnRH release from the hypothalamus. The kisspeptin/KISS1R system also plays a direct role in peripheral organs (including the ovary, testis, uterus, and placenta) and is implicated in reproductive diseases such as miscarriage and polycystic ovary syndrome (PCOS). Abnormal KISS1R activity is associated with abnormal puberty, infertility, endometriosis, and hormone-dependent tumors. The KISS1 receptor (KISS1R, also called GPR54), a G-protein-coupled receptor (GPCR), acts (through phospholipase C) to increase intracellular inositol trisphosphate and then release intracellular calcium stores. Cell-based KISS1R-HEK293 assay is using HEK293 cells that have been genetically engineered to express the human KISS1R, which activity can be measured by calcium signaling. A compound/drug can activate (agonist) KISS1R that can be monitored by levels of intracellular calcium.
# KISS1R-HEK293 cells developed by Codex Corp contain human KISS1R gene, which was stably integrated into HEK 293 cells. The compound activation can be detected by fluorescence intensity via calcium flux assay. This cell line has been used to screen the Tox21 10K compound library to identify agonists of KISS1R.
# KISS1R-Hek293 cells were dispensed at 1500 cells/4uL/well in 1536-well black wall/clear bottom plates using a multidrop dispenser. After the assay plates were incubated at a 37 C/5% CO2 incubator for 18 hours, 4 microL of Calcium Dye Solution was added to each well. The plates were incubated at 37 C for 1 hour. And then 23 nL of compounds dissolved in DMSO, positive controls, or DMSO only was transferred to the assay plate by a pin tool station. The fluorescence intensity in the plates was measured using FDSS 7000EX kinetic plate reader with a filter set of Ex/Em=480/540 for 3 min at 1 sec intervals. Each test compound was measured at 15 concentrations and in triplicates.
# KiSS-1 receptor (Homo sapiens), sequence (Q969F8 whole entry, looked up): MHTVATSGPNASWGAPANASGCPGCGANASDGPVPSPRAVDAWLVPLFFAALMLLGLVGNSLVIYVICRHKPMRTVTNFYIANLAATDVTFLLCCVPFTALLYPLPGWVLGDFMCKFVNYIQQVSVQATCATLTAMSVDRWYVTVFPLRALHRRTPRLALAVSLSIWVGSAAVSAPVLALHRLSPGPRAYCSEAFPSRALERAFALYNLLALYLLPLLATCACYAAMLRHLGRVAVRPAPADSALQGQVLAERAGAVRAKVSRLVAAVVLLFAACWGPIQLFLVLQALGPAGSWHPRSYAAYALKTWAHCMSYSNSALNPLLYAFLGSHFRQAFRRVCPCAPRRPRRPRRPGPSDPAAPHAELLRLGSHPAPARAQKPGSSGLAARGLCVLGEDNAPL
Structure (SMILES),Potency,activation
Oc1c(Br)cc(Br)cc1Br,inactive,–
N#Cc1cccc(C#N)c1,inactive,–
Nc1ccc(Cl)c(Cl)c1,inactive,–
O=S(=O)(O)OOS(=O)(=O)O,inactive,–
CC(C)(O)C(=O)Nc1ccc([N+](=O)[O-])c(C(F)(F)F)c1,inactive,–
CN(C)[C@@H]1C(=O)C(C(N)=O)=C(O)[C@@]2(O)C(=O)C3=C(O)c4c(O)cccc4[C@@](C)(O)[C@H]3C[C@@H]12,inactive,–
Clc1ccc(C(Cl)(Cl)Cl)cn1,–,-1.9%
CC(C)C(C)(N)C#N (stereo not given),–,0.692%
COc1ccc(C(O)(c2cncnc2)C2CC2)cc1 (stereo not given),–,-0.62%
O=C1C(Cl)=C(Cl)C(=O)C(Cl)=C1Cl,inactive,–
Oc1ccc(Cl)cc1Cl,inactive,–
C1CCC2CCCCC2C1 (stereo not given),–,1.81%
C[C@]12CC[C@H]3[C@@H](CC=C4C[C@@H](O)CC[C@@]43C)[C@@H]1CC[C@@H]2O,–,-1.51% [at 35.3 µM]
CC(C)COC(=O)c1ccccc1C(=O)OCC(C)C,–,8.65%
O=C1c2ccccc2C(=O)N1SC(Cl)(Cl)Cl,–,22.2%
[O]=[Cr](=[O])([OH])[O][Cr](=[O])(=[O])[OH],inactive,–
O=C(Cl)c1ccccc1,–,-0.256%
CNC(=O)Oc1ccccc1OC(C)C,inactive,–
C1CCC(NC2CCCCC2)CC1,inactive,–
O=[N+]([O-])/N=C1\NCCN1Cc1ccc(Cl)nc1,inactive,–

Structure (SMILES),Potency,activation
Nc1ccc(N)cc1,inactive,–
CN=C=S,inactive,–
CC(C)OC(=O)Nc1ccccc1,inactive,–
CN(C)C(=O)Cl,inactive,–
N#Cc1nn(-c2c(Cl)cc(C(F)(F)F)cc2Cl)c(N)c1S(=O)C(F)(F)F (stereo not given),inactive,–
COc1ccc(C=O)cc1,inactive,–
CCCSC(=O)Cl,–,-1.35%
CC(C)(C)c1ccccc1O,inactive,–
c1ccc(NNc2ccccc2)cc1,inactive,–
CCOC(=S)S,inactive,–
NC1(c2ccccc2)CCCCC1,–,-0.675%
CCCC(=O)Cl,–,2.17%
Cc1cc(Cl)ccc1OC(C)C(=O)O (stereo not given),inactive,–
CCCCCC[n+]1ccccc1,inactive,–
N#Cc1cc(Br)c(O)c(Br)c1,inactive,–
CC1CC(CC2CCC(N)C(C)C2)CCC1N (stereo not given),–,6.13%
C=CC(=O)OCC(C)C,–,3.2%
Cc1cccc(N=Nc2ccc(N(C)C)cc2)c1,inactive,–
[Cd+2].[Cl-].[Cl-],inactive,–
CCn1cc[n+](C)c1C,inactive,–
